# Inconclusive results are not listed. Calls of active or inactive are those of the source. Rule for the calls: active = hit-call score of the fitted dose curve at least 0.9, where 1 is the maximum; inconclusive = response in the unintended direction; inactive = score below 0.9.
# Target: Cellular tumor antigen p53 (Homo sapiens) (UniProt P04637)
# Assay: TOX21_p53_BLA_p4_ratio: Tox21 HCT-116 p53 Agonism Beta-lactamase Assay, Ratio, Phase 4 (AID 2283601)
# Procedure, shortened: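 Signal is the blue/green (460nm/530nm) ratio of cleaved versus uncleaved CCF4-AM substrate, read after 2 h substrate loading. Cells were HCT116 carrying the p53-responsive beta-lactamase reporter, dosed 16 h at 37C, 5% CO2; CellTiter-Glo measured in parallel.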
# Cellular tumor antigen p53 (Homo sapiens), sequence (P04637 whole entry, looked up): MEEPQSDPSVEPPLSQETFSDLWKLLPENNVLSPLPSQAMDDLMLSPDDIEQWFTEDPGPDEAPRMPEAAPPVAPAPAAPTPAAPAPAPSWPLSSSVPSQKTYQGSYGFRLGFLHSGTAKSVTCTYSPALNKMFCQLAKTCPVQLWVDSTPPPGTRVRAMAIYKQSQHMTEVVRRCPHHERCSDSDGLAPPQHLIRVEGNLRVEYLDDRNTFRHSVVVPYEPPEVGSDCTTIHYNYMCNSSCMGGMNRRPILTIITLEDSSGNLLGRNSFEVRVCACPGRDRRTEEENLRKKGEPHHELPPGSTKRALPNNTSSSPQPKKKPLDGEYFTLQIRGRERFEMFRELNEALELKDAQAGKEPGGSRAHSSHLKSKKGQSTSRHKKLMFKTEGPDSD
row,Structure (SMILES),outcome
1,CC(C)(C#N)N=NC(C)(C)C#N,inactive
2,O=C(NC(=O)c1c(F)cccc1F)Nc1cc(Cl)c(F)c(Cl)c1F,inactive
3,CCOC(=O)C(SP(=S)(OC)OC)c1ccccc1 (stereo not drawn),inactive

# Reference: PubChem BioAssay (EPA / NIEHS)
